Screens as filed in PubChem.
Hits are enriched below; roughly 3.5% of the tested compounds scored in any of these assays.
MITF primary – MITF inhibitors, primary screen, biochemical, AlphaScreen, human. Microphthalmia-associated transcription factor (Homo sapiens), O75030. AlphaScreen MITF homodimerization, bead proximity signal. inhibition, % at 2.6 µM. actives 0.91% (n = 650,000); in the data active = inhibition above about 50%
Target sequence (O75030 whole entry, looked up): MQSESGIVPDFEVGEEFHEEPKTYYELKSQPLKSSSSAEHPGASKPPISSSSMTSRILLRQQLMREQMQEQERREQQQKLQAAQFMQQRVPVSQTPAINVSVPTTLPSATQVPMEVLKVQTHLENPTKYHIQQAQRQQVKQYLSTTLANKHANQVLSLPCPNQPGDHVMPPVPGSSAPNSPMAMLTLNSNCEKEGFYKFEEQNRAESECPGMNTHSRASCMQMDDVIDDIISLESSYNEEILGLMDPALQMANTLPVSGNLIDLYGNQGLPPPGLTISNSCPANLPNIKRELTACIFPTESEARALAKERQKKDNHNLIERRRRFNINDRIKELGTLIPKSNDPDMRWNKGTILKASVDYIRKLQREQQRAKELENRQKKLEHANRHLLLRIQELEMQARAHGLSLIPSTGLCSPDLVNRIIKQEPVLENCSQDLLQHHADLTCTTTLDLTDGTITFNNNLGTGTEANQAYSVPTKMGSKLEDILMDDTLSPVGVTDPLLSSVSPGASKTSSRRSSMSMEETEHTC
TEAD-YAP block – TEAD-YAP interaction inhibition, primary screen, TEAD-YAP interaction inhibitor project, luminescence, HEK-TIYL cells | actives 1.4% (n = 640,000) | TEAD-Gal4/YAP UAS-luciferase luminescence | AID 1259422, 2018 | inhibition, % at 9.12 µM; in the data active = inhibition above about 32%
GPR151 ag – activators of human GPR151, primary screen, cell-based, PathHunter beta-arrestin, luminescence; G-protein coupled receptor 151 (Homo sapiens), Q8TDV0; PathHunter beta-arrestin GPR151 cells; activation, % at 11.2 µM; actives 1% (n = 650,000); AID 1508602, 2020; in the data active = activation above about 4.9%
FBW7 act – FBW7 E3 ligase activators, primary screen, biochemical, AlphaScreen, human; F-box/WD repeat-containing protein 7 (Homo sapiens), Q969H0; AlphaScreen FBW7–phospho-cyclin E peptide binding, activator screen; normalized activity (activation), % at 26.1 µM; actives 0.13% (n = 650,000); in the data active = normalized activity above about 1.9%;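 also: purified mutant Fbw7 with reduced substrate affinity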
MITF confirm – MITF inhibitors, retest of hits, confirmation, biochemical, AlphaScreen, triplicate; shares compounds with MITF primary; AlphaScreen MITF homodimerization, biotin/His-MITF beads; inhibition, % at 2.6 µM; actives 16% (n = 4,700); AID 1259372, 2018;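 active = inhibition above a cutoff derived from the DMSO control wells, cut at about 28% in these data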;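 also: inhibitors lower the bead chemiluminescence by keeping MITF from dimerizing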
AS interf DR – AlphaScreen optical interference compounds, dose response, counter-screen, biochemical, HTS; shares compounds with MITF primary; AlphaScreen optical interference counterscreen, cell-free; IC50, µM; actives 6% (n = 480); call rule not given here
AS interf ctr – AlphaScreen optical interference compounds, counter-screen for MITF inhibitor project, biochemical, triplicate. shares compounds with MITF primary. LysRS AlphaScreen counterscreen, signal interference. inhibition, % at 2.6 µM. actives 7.6% (n = 4,700). AID 1259376, 2018;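 active = inhibition above a cutoff derived from the DMSO control wells, cut at about 30% in these data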
Hits are given with their value; . = inactive; / = no result shown.

SMILES	MITF primary	TEAD-YAP block	GPR151 ag	FBW7 act	MITF confirm	AS interf ctr	others
Cc1n[nH]c(=O)nc1NNc1ccc(C(=O)O)cc1	56	.	.	.	32	.	AS interf DR=.
O=C(Nc1cccc(O)c1)c1cc(-c2ccco2)nc2ccccc12	.	.	.	.	/	/
Nc1ccc(Nc2nc(-c3ccc4ccccc4c3)cs2)cc1	.	.	.	.	/	/
COc1cccc2cc(C(=O)N(Cc3cccs3)C3CCCC3)c(=O)oc12	.	.	.	.	/	/
CCOC(=O)c1sc2nc(SCC(=O)C(C)(C)C)n(Cc3ccc4c(c3)OCO4)c(=O)c2c1C	.	.	.	.	/	/
Clc1c(OCCCN2CCNCC2)ccc2ccccc12	51	.	.	.	.	.
COC(=O)c1ccccc1NC(=O)/C(C#N)=C/c1cc(Cl)c(OC)c(OC)c1	53	.	.	.	.	.
O=C1N[C@@H](Cc2ccc(Cl)cc2)C(=O)N2CCN(C(=O)NCc3ccccc3)C[C@H]12	73	.	.	.	71	.	AS interf DR=.
COc1ccccc1C1(NC(=O)CCCCC2SCC3NC(=O)NC32)CCCC1 (centres undefined)	105.4	.	.	.	66.2	.	AS interf DR=4.88
CCCCN(CC)c1ncnc2sc(C)c(C)c12	51	.	.	.	.	.
Cc1oc(C)c(C(=O)O)c1CSc1ccccc1C(=O)O	.	.	.	.	/	/
CCC(C)[C@H]1O[C@]2(CC[C@@H]1C)C[C@@H]1C[C@@H](C/C=C(\C)[C@@H](OC3C[C@H](OC)C(O[C@H]4C[C@H](OC)[C@@H](O)[C@H](C)O4)[C@H](C)O3)[C@@H](C)/C=C/C=C3\CO[C@@H]4[C@H](O)C(C)=C[C@@H](C(=O)O1)[C@]34O)O2 (some centres undefined)	.	.	.	.	/	/
O=S(=O)(Nc1cccc(-c2cn3cccnc3n2)c1)c1cc(Cl)ccc1Cl	.	.	.	.	/	/
COc1ccc(OC(C)C(=O)Nc2ccc(C)c(Cl)c2)cc1 (centres undefined)	.	.	.	.	/	/
CCOC(=O)Cc1csc(NC(=O)c2c(O)c3ccccc3[nH]c2=O)n1	.	.	.	.	/	/
COCc1nc2ccccc2n1CCc1noc(-c2ccccc2OC)n1	95	.	.	.	.	.
O=C(CC(c1ccccc1)C1CCCCC1)c1ccc(Br)cc1 (centres undefined)	.	.	.	.	/	/
CN1CCN(CCCNc2nc(=S)[nH]c3ccccc23)CC1	.	.	.	.	/	/
c1ccc(OCc2nc3ccccc3n2CC2CCN(Cc3ccccn3)CC2)cc1	90.2	.	.	.	.	.
Cc1ccc2c3c(ccc2n1)NC1=C(C(=O)CCC1)C3c1ccccn1 (centres undefined)	63.4	.	.	.	.	.
CC1CCC(N2CCN(Cc3ccco3)CC2)CC1 (centres undefined)	71.1	.	.	.	27.5	.	AS interf DR=.
O=C(CCCN1C(=O)c2cccc3cccc(c23)C1=O)N1CCN(c2ccc([N+](=O)[O-])cc2)CC1	.	.	.	.	/	/
C/C(Cn1nnc([N+](=O)[O-])n1)=N\NC(=O)c1ccoc1C	.	.	.	.	/	/
COc1ccc(-c2ncn(-c3ccc(Nc4ncc5ccc(-c6cnn(C)c6)cc5n4)cc3)n2)cn1	55	.	.	.	.	.
COc1cc(CN2CCN(CCO)CC2)cc(Br)c1O	67	.	.	.	.	.
SMILES	MITF primary	TEAD-YAP block	GPR151 ag	FBW7 act	MITF confirm	AS interf ctr	others
CCOc1ccc(CN2CCN(S(=O)(=O)c3ccccc3[N+](=O)[O-])CC2)cc1OC	.	.	.	.	/	/
COc1ccc2c(c1)CC(c1nc3ccc(-c4ccnc(N)c4)cc3[nH]1)CO2 (centres undefined)	.	.	.	.	/	/
Cc1cc(NC(=S)N(CCCN2CCCC2)Cc2ccco2)ccc1Cl	.	.	.	.	/	/
CN1CCN(CC(=O)N(c2ccccc2)c2ccc(O)cc2)CC1	74.7	.	.	.	.	.
O=C(c1cccnc1)N1CCN(Cc2cccc(F)c2)CC1	75	.	.	.	.	.
CCCOc1cccc(OCCN2CCN(CC)CC2)c1	79	.	.	.	.	.
Oc1ccc(Cn2ccnc2)c2cccnc12	109	.	.	.	112	100
CCOC(=O)N1CCC(NS(=O)(=O)c2ccc3oc(=O)c4ncn(C)c4c3c2)CC1	.	.	.	.	/	/
Cc1cc(Br)ccc1OCCOCCNC(C)(C)C	62.9	.	.	.	.	.
O=[N+]([O-])c1ccccc1OCCN1CCCC1	.	.	.	.	/	/
C/C(=N\Nc1ccc(S(=O)(=O)O)cc1)c1ccc([N+](=O)[O-])o1	60.1	.	.	.	40.0	.	AS interf DR=.
O=C(CNCc1ccccn1)NCc1ccc(Cl)cc1	74.0	.	.	.	31.4	100.3
O=c1[nH]cccc1-c1ccc(Nc2nccc(-c3ccc4nc(C5CC5)[nH]c(=O)c4c3)n2)cc1	64	.	.	.	62	.	AS interf DR=.
COc1ccccc1CN(C)CCc1ccccn1	67	.	.	.	.	.
Cn1c(-c2ccc(Br)cc2)cnc1NCc1ccc(C#N)cc1	.	.	.	.	/	/
Cc1ccc2c(c1)N(CC(=O)N1CCc3ccccc31)C(=O)c1cccnc1O2	.	.	.	.	/	/
Cc1ccccc1CN1CCN(Cc2ccccn2)CC1	79.5	.	.	.	.	.
CNC(=O)/C(=C/c1ccco1)NC(=O)c1ccc(C)cc1	.	.	.	.	/	/
N#Cc1cc([N+](=O)[O-])ccc1NC(=O)COC(=O)c1cc(-c2ccco2)nc2ccccc12	51	.	.	.	41	.	AS interf DR=.
CNc1nc(-c2ccccn2)nnc1-c1ccccc1	108.4	.	.	.	107.1	97.7
O=C(CSc1nc2cc(Cl)ccc2s1)Nc1ccc(Cl)cc1	.	.	.	.	/	/
CCN(CC)S(=O)(=O)c1cc(C(=O)Nc2cccnc2)ccc1Br	.	.	.	.	/	/
CCCS(=O)(=O)N1CCN(Cc2cccnc2)CC1	.	.	.	.	/	/
CCOC(=O)N1CCC(N2CCN(S(=O)(=O)c3ccc(Cl)cc3)CC2)CC1	.	.	.	.	/	/
CC1CN(CC(=O)N2CCN(Cc3nccn3C)CC2)Cc2cc(Cl)ccc2O1 (centres undefined)	.	.	.	.	/	/
SMILES	MITF primary	TEAD-YAP block	GPR151 ag	FBW7 act	MITF confirm	AS interf ctr	others
c1ccc(CN2CCC(NCc3ccccn3)CC2)cc1	61.6	.	.	.	.	.
CSc1nnc(C)c(=O)n1COC(=O)COc1ccc(F)cc1	.	.	.	.	/	/
COc1ccc(Br)cc1C(=O)O	.	.	.	.	/	/
O=C(NCc1nnc2n1CCN(Cc1ccc3c(c1)OCCO3)CC2)c1ccncc1	.	.	.	.	/	/
O=C(Nc1cc(C(F)(F)F)ccc1Cl)c1nn2c(C(F)(F)F)cc(-c3ccccc3)nc2c1Cl	64.8	.	.	.	.	.
O=C(O)/C=C/c1cc2cccc3c2n(c1=O)CCC3	.	.	.	.	/	/
CCOC(=O)c1c(C=O)c(C)n(Cc2ccccc2Cl)c1C	.	.	.	.	/	/
